# Reference: PubChem BioAssay (Tox21)
# Inconclusive results are not listed. A call without a number means that no potency is given here. Active and inactive are the calls of the source. Unless noted, the call rests on the fitted dose curve; in most records, active means well fitted curve in the direction sought with a large enough effect in the repeat runs; inconclusive means weak or mixed curves; inactive means no such curve, though single readings can be large; an effect the other way counts as inactive or inconclusive.
# Assays:
# [1] = qHTS assay to identify small molecule antagonists of the androgen receptor (AR) signaling pathway using the MDA cell line in the presence of 0.5 nM R1881 - cell viability counter screen (AID 1259242); further: nearly all actives have a fitted effect of over 45% in size
# In short: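 Human breast carcinoma MDA-kb2 cells, cultured without CO2, receive compounds alongside 0.5 nM (final) R1881 agonist. After 16 hr at 37C, viability is taken as live-cell protease signal.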
# [2] = target: Estrogen receptor (Homo sapiens) (UniProt P03372); assay: qHTS assay to identify small molecule antagonists of the estrogen receptor alpha (ER-alpha) signaling pathway using the BG1 cell line in the presence of 0.1 nM 17-beta-estradiol (AID 1259244); further: nearly all actives have a fitted effect of over 50% in size
# In short: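 Seeding of stripped-serum-adapted VM7Luc4E2 cells, 24 h attachment, compound transfer, then 0.1 nM final 17beta-estradiol; after 22 h incubation, ONE-Glo reagent and luminescence reading.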
# [3] = qHTS assay to identify small molecule phospholipidosis (PLD) inducers (AID 1259344; active means well fitted curve in the direction sought with a large enough effect; an effect the other way counts as inactive or inconclusive)
# In short: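 Image-based: LipidTOX Red pit count/intensity per well and per cell; HepG2, 24 h compound at 37 C, PFA fixation, Hoechst counterstain.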
# [4] = qHTS assay to identify small molecule HDAC inhibitors (AID 1259364);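 further: wild-type HCT-116 cells with endogenous class I/II HDAC activity; top concentration of the series differs between compounds; nearly all actives have a fitted effect of over 45% in size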
# In short: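 After a 2 hr compound incubation (37C, 5% CO2), HCT-116 cells seeded at 1,500/well the day before received HDAC-Glo reagent; signal read as luminescence after 30 min at room temperature.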
# [5] = qHTS assay to identify small molecule HDAC inhibitors - cell viability counter screen (AID 1259365); further: series mostly up to about 92 µM; nearly all actives have a fitted effect of over 50% in size
# In short: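 HCT-116 (wild type), 1,500 cells/well, overnight 37C/5% CO2; compound in DMSO 2hr; CellTiter-Glo 30min RT; luminescence read.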
# [6] = qHTS assay to identify small molecule agonists of the sonic hedgehog signaling (Shh) pathway - cell viability counter screen (AID 1259366); further: nearly all actives have a fitted effect of over 50% in size
# In short: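 CellTiter-Fluor fluorescence read-out, 1 hr at 37C, added after 23hr compound exposure. Cells: 3T3 Gli1-Luc, an NIH/3T3 clone with stably integrated Gli1-Luc reporter, plated 4hr before compound.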
# [7] = qHTS assay to identify small molecule antagonists of the sonic hedgehog signaling (Shh) pathway - cell viability counter screen (AID 1259367); further: nearly all actives have a fitted effect of over 55% in size
# In short: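 Tox21 library chemicals were tested on a Gli1-Luc NIH/3T3 clone (2,000 cells/well) stimulated by conditioned medium; viability was quantified as fluorescence from CellTiter-Fluor reagent added at 23 hr.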
# [8] = qHTS assay to identify small molecule agonists of the sonic hedgehog signaling (Shh) pathway (AID 1259368; calls by dose curve;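 further: NIH/3T3-derived 3T3Gli1-Luc cells carrying a stable Gli1-driven firefly luciferase reporter; series mostly up to about 92 µM; nearly all actives have a fitted effect of over 15% in size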)
# In short: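 Stable NIH/3T3 Gli1-Luc reporter clone; 24 hr cpd exposure after a 4 hr settling period; luminescence endpoint.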
# [9] = qHTS assay to identify small molecule antagonists of the sonic hedgehog signaling (Shh) pathway (AID 1259369; calls by dose curve; further: nearly all actives have a fitted effect of over 45% in size)
# In short: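 Gli1 transcriptional reporter (firefly Luc) in NIH/3T3 background, conditioned-medium activated. 24hr exposure, luminescence endpoint.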
# [10] = target: Estrogen receptor beta (Homo sapiens) (UniProt Q92731); assay: qHTS assay to identify small molecule agonists of the estrogen receptor beta (ER-beta) signaling pathway (AID 1259377; active means well fitted activation curve with a large enough effect in the signal ratio in the repeat runs, not every such curve was filed as active; the % refers to the signal ratio)
# In short: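 Beta-lactamase reporter readout: fluorescence of LiveBLAzer B/G FRET substrate after 2 h at room temperature, following 16 h compound treatment of ER-beta-UAS-bla HEK293T cells at 37C in 2% charcoal-stripped FBS medium.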
# [11] = qHTS assay to identify small molecule agonists of the estrogen receptor beta (ER-beta) signaling pathway - cell viability counter screen (AID 1259380); further: nearly all actives have a fitted effect of over 30% in size
# In short: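 In this qHTS counter screen, HEK293T cells carrying an ER-beta/UAS beta-lactamase reporter, grown in 2% charcoal-stripped FBS, received compound for 16 hr; ATP-based CellTiter-Glo luminescence was then read after 30 min at room temperature.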
# [12] = qHTS assay to identify small molecule antagonists of the estrogen receptor beta (ER-beta) signaling pathway - cell viability counter screen (AID 1259382); further: series mostly up to about 92 µM; nearly all actives have a fitted effect of over 55% in size
# In short: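 HEK293T ER-beta-UAS-bla, 2% charcoal-stripped FBS; compounds + 1nM E2 16 hr 37C; CellTiter-Glo luminescence, 30 min RT.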
# [13] = target: Estrogen receptor (Homo sapiens) (UniProt P03372); assay: qHTS assay to identify small molecule agonists of the estrogen receptor alpha (ER-alpha) signaling pathway in the presence of an antagonist (AID 1259383; calls by dose curve; further: top concentration of the series differs between compounds; nearly all actives have a fitted effect of over 15% in size)
# In short: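 ER-alpha agonism measured under antagonist challenge: 10.0nM ICI-182,780 (final) plus compound, 15 concentrations, 22hr, VM7Luc4E2 ERE-luciferase cells. Read by luminescence.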
# [14] = qHTS assay to identify small molecule antagonists of the estrogen receptor alpha (ER-alpha) signaling pathway using the BG1 cell line in the presence of 0.1 nM 17-beta-estradiol - cell viability counter screen (AID 1259241); further: nearly all actives have a fitted effect of over 40% in size
# In short: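 Live-cell protease activity (CellTiter-Fluor fluorescence, 30 min) was read in the same wells after VM7Luc4E2 cells had been exposed to compounds with 0.1 nM 17beta-estradiol for 22 hr at 37C.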
# [15] = target: Androgen receptor (Homo sapiens) (UniProt P10275); assay: qHTS assay to identify small molecule antagonists of the androgen receptor (AR) signaling pathway using the MDA cell line in the presence of 0.5 nM R1881 (AID 1259243); further: nearly all actives have a fitted effect of over 50% in size
# In short: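 Cells: MDA-kb2 (MMTV-luc). Stimulus: 0.5 nM R1881. Time: 16 hr, 37C, no CO2. Detection: ONE-Glo luminescence after 30 min at RT.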
# [16] = target: Estrogen receptor beta (Homo sapiens) (UniProt Q92731); assay: qHTS assay to identify small molecule antagonists of the estrogen receptor beta (ER-beta) signaling pathway (AID 1259378; active means well fitted inhibition curve with a large enough effect in the signal ratio in the repeat runs, not every such curve was filed as active; the % refers to the signal ratio)
# In short: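 ER-beta-UAS-bla HEK293T cells in 2% charcoal-stripped FBS medium treated with compound plus 1nM final 17-beta-estradiol for 16 hr at 37C. Beta-lactamase reporter read by FRET substrate fluorescence after 2 hours at room temperature.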
# [17] = qHTS assay to identify small molecule agonists of the androgen receptor (AR) signaling pathway in the presence of an antagonist - cell viability counter screen (AID 1259379); further: nearly all actives have a fitted effect of over 25% in size; further: potency means the concentration at half of the fitted maximal effect
# In short: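 Counter screen for cell viability run in parallel with the AR agonist-mode luciferase assay. MDA-kb2 cells were co-treated with nilutamide (3.0uM final) and compounds, then incubated 16 hr at 37C, and CellTiter-Fluor fluorescence was measured.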
# [18] = qHTS assay to identify small molecule agonists or antagonists of the thyroid stimulating hormone receptor (TSHR) signaling pathway - wild type cell line counter screen (AID 1259384; calls by dose curve)
# In short: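 Wild-type Hek293 cells, 800/well, 18 h at 37C, then compound with Ro20-1724 for 30 min RT. cAMP by HTRF (cAMP-d2/anti-cAMP cryptate), 1 h RT, fluorescence read. 15 concentrations, triplicates.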
# [19] = target: Thyrotropin receptor (Homo sapiens) (UniProt P16473); assay: qHTS assay to identify small molecule antagonists of the thyroid stimulating hormone receptor (TSHR) signaling pathway (AID 1259385; calls by dose curve; further: nearly all actives have a fitted effect of over 20% in size)
# In short: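 TSHR-HEK293 cells (800/well) plated 18 h, then compounds with Ro20-1724 and TSH at 1.5 ng/mL final, 30 min at room temperature. cAMP quantified by HTRF (cAMP-d2/anti-cAMP-cryptate, 1 h); 15 concentrations in triplicate.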
# Sequence of Estrogen receptor (Homo sapiens) (P03372 whole entry, looked up): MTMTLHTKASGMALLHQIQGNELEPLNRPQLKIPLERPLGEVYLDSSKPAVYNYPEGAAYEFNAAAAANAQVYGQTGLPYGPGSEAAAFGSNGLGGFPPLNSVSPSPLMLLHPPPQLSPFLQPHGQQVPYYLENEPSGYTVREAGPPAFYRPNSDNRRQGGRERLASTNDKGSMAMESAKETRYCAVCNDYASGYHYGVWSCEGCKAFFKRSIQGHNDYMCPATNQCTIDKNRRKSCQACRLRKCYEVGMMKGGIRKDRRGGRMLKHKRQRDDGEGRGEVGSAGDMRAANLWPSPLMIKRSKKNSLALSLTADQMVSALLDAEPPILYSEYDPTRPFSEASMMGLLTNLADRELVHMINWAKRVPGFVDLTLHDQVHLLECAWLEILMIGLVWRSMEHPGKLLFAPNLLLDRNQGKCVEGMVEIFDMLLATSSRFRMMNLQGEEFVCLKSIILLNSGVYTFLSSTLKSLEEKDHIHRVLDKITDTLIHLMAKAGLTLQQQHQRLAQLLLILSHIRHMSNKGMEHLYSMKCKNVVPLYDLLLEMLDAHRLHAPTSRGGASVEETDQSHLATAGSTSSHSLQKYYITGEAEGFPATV
# Sequence of Estrogen receptor beta (Homo sapiens) (Q92731 whole entry, looked up): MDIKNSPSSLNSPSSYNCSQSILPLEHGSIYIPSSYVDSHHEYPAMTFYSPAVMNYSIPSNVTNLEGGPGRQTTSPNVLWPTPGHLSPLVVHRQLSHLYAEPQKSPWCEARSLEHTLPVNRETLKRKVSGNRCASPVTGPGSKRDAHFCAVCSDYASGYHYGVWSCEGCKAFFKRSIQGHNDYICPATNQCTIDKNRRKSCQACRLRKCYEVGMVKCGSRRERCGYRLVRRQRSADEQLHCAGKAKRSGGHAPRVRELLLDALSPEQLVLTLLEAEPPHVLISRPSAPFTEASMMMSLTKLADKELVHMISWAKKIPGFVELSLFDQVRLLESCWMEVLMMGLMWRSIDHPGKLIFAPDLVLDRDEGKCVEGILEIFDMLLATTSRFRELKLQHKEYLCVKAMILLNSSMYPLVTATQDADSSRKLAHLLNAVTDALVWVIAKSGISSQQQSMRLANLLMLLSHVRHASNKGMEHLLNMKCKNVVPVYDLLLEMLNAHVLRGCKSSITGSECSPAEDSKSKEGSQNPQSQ
# Sequence of Thyrotropin receptor (Homo sapiens) (P16473 whole entry, looked up): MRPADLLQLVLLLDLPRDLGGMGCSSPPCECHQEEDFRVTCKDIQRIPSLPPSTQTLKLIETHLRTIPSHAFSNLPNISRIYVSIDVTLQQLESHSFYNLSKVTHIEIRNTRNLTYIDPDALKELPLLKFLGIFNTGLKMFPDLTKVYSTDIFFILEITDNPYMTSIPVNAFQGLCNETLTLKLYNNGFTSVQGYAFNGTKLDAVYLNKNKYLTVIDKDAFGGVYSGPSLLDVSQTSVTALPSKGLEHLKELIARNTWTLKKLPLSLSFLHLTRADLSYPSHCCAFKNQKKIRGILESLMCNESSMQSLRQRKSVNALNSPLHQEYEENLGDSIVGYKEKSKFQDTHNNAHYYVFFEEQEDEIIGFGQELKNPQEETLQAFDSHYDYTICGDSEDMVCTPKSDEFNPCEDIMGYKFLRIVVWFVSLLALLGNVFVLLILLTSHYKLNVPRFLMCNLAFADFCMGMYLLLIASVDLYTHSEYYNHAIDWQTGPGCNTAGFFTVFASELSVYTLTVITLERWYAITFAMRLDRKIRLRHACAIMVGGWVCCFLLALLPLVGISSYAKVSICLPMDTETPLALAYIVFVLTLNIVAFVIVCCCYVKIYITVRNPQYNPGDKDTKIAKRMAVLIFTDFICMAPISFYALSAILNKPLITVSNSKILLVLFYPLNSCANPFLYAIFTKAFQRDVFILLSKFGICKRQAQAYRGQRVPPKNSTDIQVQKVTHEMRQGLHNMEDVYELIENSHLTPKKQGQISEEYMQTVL
# Sequence of Androgen receptor (Homo sapiens) (P10275 whole entry, looked up): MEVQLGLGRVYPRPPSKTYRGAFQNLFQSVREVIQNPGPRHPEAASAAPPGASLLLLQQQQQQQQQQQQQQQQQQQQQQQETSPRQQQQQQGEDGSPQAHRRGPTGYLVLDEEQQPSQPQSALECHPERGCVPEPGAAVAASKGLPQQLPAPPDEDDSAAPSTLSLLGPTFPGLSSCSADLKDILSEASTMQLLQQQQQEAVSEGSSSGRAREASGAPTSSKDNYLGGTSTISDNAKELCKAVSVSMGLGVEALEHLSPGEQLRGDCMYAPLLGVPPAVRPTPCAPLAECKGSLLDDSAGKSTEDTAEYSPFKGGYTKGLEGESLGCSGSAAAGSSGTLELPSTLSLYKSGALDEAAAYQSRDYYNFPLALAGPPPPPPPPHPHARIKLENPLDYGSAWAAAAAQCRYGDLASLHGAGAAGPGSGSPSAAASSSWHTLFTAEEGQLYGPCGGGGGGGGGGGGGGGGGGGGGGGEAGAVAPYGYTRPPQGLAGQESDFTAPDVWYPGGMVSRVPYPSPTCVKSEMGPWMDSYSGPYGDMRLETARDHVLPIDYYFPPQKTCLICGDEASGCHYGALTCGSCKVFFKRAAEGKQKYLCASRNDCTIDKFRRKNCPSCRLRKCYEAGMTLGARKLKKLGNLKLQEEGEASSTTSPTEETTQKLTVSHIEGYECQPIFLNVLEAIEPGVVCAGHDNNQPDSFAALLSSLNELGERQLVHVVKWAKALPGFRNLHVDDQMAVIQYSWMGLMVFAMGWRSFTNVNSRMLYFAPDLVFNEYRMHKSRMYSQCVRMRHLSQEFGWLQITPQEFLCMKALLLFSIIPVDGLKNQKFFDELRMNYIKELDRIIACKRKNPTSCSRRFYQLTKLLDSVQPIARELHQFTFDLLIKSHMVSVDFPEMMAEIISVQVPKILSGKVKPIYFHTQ
Compound,outcome [1],Potency [2],outcome [3],Potency [4],outcome [5],Potency [6],Potency [7],outcome [8],Potency [9],Potency [10],Potency [11],outcome [12],outcome [13],Potency [14],Potency [15],outcome [16],Potency [17],outcome [18],outcome [19]
CC[C@H](C)C(=O)O[C@H]1C[C@H](O)C=C2C=C[C@H](C)[C@H](CC[C@@H](O)C[C@@H](O)CC(=O)O)[C@H]21,inactive,inactive,inactive,inactive,inactive,inactive,inactive,inactive,inactive,inactive,inactive,inactive,inactive,–,–,–,–,–,–
N[C@@H](CCC(=O)Nc1ccc([N+](=O)[O-])cc1)C(=O)O,–,inactive,–,inactive,inactive,inactive,inactive,inactive,inactive,inactive,inactive,inactive,inactive,inactive,inactive,inactive,48.6 µM (active),inactive,inactive
NCCN1CCOCC1,inactive,–,–,inactive,inactive,inactive,inactive,inactive,–,inactive,inactive,–,–,inactive,–,inactive,inactive,inactive,inactive
C[C@@H]1O[C@@H](O[C@@H]2[C@@H](O)[C@H](OCCc3ccc(O)c(O)c3)O[C@H](CO[C@@H]3O[C@H](CO)[C@@H](O)[C@H](O)[C@H]3O)[C@H]2OC(=O)/C=C/c2ccc(O)c(O)c2)[C@H](O)[C@H](O)[C@H]1O,inactive,–,–,inactive,inactive,–,–,inactive,inactive,–,inactive,inactive,–,–,–,–,–,–,inactive
Cc1ccccc1N=O,inactive,–,–,inactive,inactive,inactive,inactive,inactive,inactive,–,inactive,inactive,–,inactive,–,–,inactive,inactive,inactive
CCC(C)(CCC(C)C)C(=O)O (stereo not given),inactive,–,–,inactive,inactive,inactive,inactive,inactive,inactive,–,inactive,inactive,–,inactive,–,–,–,–,–
CC(=O)c1sc(C)nc1C,inactive,–,–,inactive,inactive,inactive,inactive,inactive,inactive,–,inactive,inactive,–,inactive,–,–,inactive,inactive,inactive
COc1ccc(Br)c(C)c1,inactive,–,–,inactive,inactive,inactive,inactive,inactive,inactive,–,inactive,inactive,–,inactive,–,–,inactive,inactive,inactive
